GCN5L2 inh = blocks human GCN5L2 histone acetyltransferase. actives 0.21% (n = 390,000). GCN5L2 HAT assay, ThioGlo1 CoA-SH fluorescence. AID 504327. Potency, µM (highest dose often 58.9 µM), for inactives: at the highest dose activity change, negative = inhibition, actives largely listed as inhibitors; further: potency means the concentration at half of the fitted maximal effect; on the % scale 0 is the no-effect control and ±100 the full control effect
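GCN5L2 (20 nM) in 50mM HEPES pH 7.5, 0.1mM EDTA, 0.01% Tween-20 preincubated 15 min with compounds at room temperature. Reaction started with H3(1-25) 75uM, acetyl-CoA 70uM, ThioGlo1 50uM; CoA-thiol fluorescence (Ex340/Em540) read at 0 and 20 min.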
Rango-impB inh = inhibitors of Rango-importin beta complex formation; Rango CFP/YFP FRET sensor + importin beta, 45 min; actives 0.031% (n = 340,000); AID 540263; Potency, µM (highest dose often 92.2 µM), without a hit: at the top dose inhibition of complex formation; Q14974; calls by dose curve;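 further: potency means the concentration at half of the fitted maximal effect; 0% = DMSO wells and 100% = buffer wells lacking importin beta; nearly all actives have a fitted effect of over 15% in size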
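FRET biosensor Rango (snurportin 1 IBB between N-terminal EYFP and C-terminal Cerulean), 50 nM in PBS/1 mM DTT/0.02% Tween-20/0.1% BSA, preincubated 5 min RT with compound; 0.125 microM importin beta added, 45 min RT, CFP/YFP FRET ratio read.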
VDR inh = blocks the human vitamin D receptor | P11473 | VDR-SRC2-3 peptide fluorescence polarization, 2 h | Potency, µM, inactives show max response, negative = inhibition, usual class: inhibitors | actives 0.93% (n = 400,000); further: potency means the concentration at half of the fitted maximal effect; on the % scale 0 is the no-effect control and ±100 the full control effect
Target sequence (P11473 whole entry, looked up): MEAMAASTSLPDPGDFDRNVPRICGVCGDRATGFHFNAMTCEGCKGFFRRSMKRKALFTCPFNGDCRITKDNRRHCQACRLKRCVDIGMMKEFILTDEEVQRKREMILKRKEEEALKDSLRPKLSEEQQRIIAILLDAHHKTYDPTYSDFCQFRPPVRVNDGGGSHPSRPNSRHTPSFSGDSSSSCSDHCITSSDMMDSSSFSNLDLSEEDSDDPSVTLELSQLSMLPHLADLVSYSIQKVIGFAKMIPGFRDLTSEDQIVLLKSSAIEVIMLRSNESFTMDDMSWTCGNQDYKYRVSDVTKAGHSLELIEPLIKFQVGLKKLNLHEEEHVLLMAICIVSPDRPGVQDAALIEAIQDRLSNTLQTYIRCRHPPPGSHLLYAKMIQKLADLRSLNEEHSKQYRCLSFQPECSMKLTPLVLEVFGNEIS
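Two reagent solutions held at 4 deg C in the dark were dispensed, compounds pinned at 23 nl, and the mixture incubated 2 h at room temperature. Read-out: fluorescence polarization of VDR–SRC2-3 peptide binding.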
PI5P4K alpha inh = PI5P4K alpha (human) kinase inhibition; P48426; PI5P4Kalpha enzyme, ADP-Glo luminescence, 60 min; hits give low values; max response, %; actives 1.2% (n = 330,000); AID 652105; active means max response of -50% or lower; inconclusive means between -30% and -50%; inactive means -30% or higher; further: value at the top dose of about 77 µM; on the % scale 0 is the no-effect control and ±100 the full control effect
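Human PI5P4Kalpha with substrate in 0.038 M HEPES pH 7.4, 0.28 mM EGTA, 0.1% CHAPS, 5% DMSO; reaction started with 5 microM ATP (final), 60 min at room temperature. ADP formed read by ADP-Glo luminescence.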
PLK1 PBD block = inhibitors of human PLK1 polo-box domain binding; AID 720504; actives 2.8% (n = 360,000); Plk1 PBD binding of FITC phosphopeptide, fluorescence polarization; Potency, µM, for the others: max response, negative = inhibition, usual class: inhibitors; P53350; further: potency means the concentration at half of the fitted maximal effect; series mostly up to about 57 µM; on the % scale 0 is the no-effect control and ±100 the full control effect; nearly all actives have a fitted effect of over 65% in size
Rango dissoc inh = inhibition of RanGTP-driven Rango-importin beta dissociation. Biochemical FRET Rango-importin beta, RanGTP-induced dissociation. Potency, µM (series often up to 46.1 µM), inactives show top-dose activity change, negative = inhibition. actives 0.071% (n = 340,000). AID 540253; calls by dose curve; further: potency means the concentration at half of the fitted maximal effect; % of control where 0% means no effect; nearly all actives have a fitted effect of over 45% in size
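Rango/importin beta premix (0.1/0.25 uM final), PBS + 1 mM DTT + 0.02% Tween-20 + 0.1% BSA; cpd 5 min RT; FRET pre-read; + RanGTP-RCC1 (0.6 uM Ran, 2 mM GTP, 0.2 uM RCC1); 45 min RT; FRET post-read, ex 430, em 486/530 nm.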
* hit, by the source's call; ? = inconclusive; . = no result given. The list is not random: actives were taken first. Their share in the collection is about 3.6%. Unless noted, the call rests on the fitted dose curve; in most records, active means well fitted curve in the direction sought with a large enough effect; inconclusive means small, poorly fitted or top-dose-only effect, or another doubt; inactive means no such curve, though single readings can be large; an effect the other way counts as inactive or inconclusive.

SMILES | GCN5L2 inh | Rango-impB inh | VDR inh | PI5P4K alpha inh | PLK1 PBD block | Rango dissoc inh
O=C(/C=C/c1ccccc1)/C=C/c1ccccc1 | -11% | 0% | 13µM* | -1 | -26% | -5%
C=C(C)C(=O)Oc1ccc(N=Nc2ccc(C)cc2)ccc1=O | . | -2% | ? | -12 | 21µM* | -15%
O=C1CSC2(C(=O)N(Cc3ccccc3F)c3ccccc32)N1c1cccc(C(F)(F)F)c1 (stereo not drawn) | -18% | . | -9% | . | . | .
CC(C)SCC(=O)Nc1ncc2c(n1)-c1ccccc1CC2 | -26% | ? | 7% | ? | 19µM* | -17%
CC1(C)Cc2c(sc(NC(=O)C(=O)NCCCN3CCOCC3)c2C#N)CO1 | -1% | -4% | -5% | 4 | 12µM* | -12%
CCOC(=O)c1c(N)sc(=S)c2c1CCC2 | -4% | -1% | -29% | ? | ? | -4%
O=c1c2cc(F)ccc2sn1-c1ccc(F)cc1 | 1.8µM* | 0% | 18µM* | -90* | 3.4µM* | 0%
Cc1ccc(C(=O)Nc2nnc(SCc3cc(=O)c4c(C)ccc(C)c4[nH]3)s2)cc1 | -4% | . | 10% | . | . | .
CC(=O)N1c2ccc(S(=O)(=O)N3CCCC3)cc2CC1C(=O)NCc1cccc(F)c1 (stereo not drawn) | -25% | -2% | -31% | -16 | 24µM* | -4%
CCOc1ccccc1OCc1nn2c(COc3ccccc3)nnc2s1 | -20% | 3% | 32µM* | . | 4.7µM* | ?
Cc1nnc2sc(COc3ccccc3)nn2c1=O | -11% | -1% | 2% | ? | -2% | 11%
Cn1c(CNC(=O)c2ccc(F)cc2)nc2ccccc21 | ? | 3% | 79µM* | -9 | 27µM* | 33%
CSc1nc(=S)cc(C)[nH]1 | ? | -1% | 50µM* | ? | 15µM* | 0%
CCOc1ccc(OC(=O)c2c(-c3ccccc3Cl)noc2C)cc1 | 5% | . | -1% | . | . | .
CCc1ccc(NC(=O)CSc2nc3ncccc3[nH]2)cc1 | 0% | . | 10% | . | . | .
CCC(=O)Nc1sc2c(c1C(N)=O)CCN(C(C)=O)C2 | 0% | 4% | -3% | 2 | -4% | 5%
Fc1ccc(-c2csc(=S)[nH]2)cc1 | 5% | 3% | 79µM* | -51* | 24µM* | 31%
COC(=O)c1ccc(CSc2nnc(C)s2)cc1 | -11% | -3% | -22% | -51* | 3.4µM* | -19%
COc1cc(/C=C2/C(=N)N3C(=NC2=O)SN=C3S(C)(=O)=O)ccc1OC(=O)c1ccco1 | -17% | ? | ? | -66* | ? | ?
Cc1c(Cl)c([N+](=O)[O-])nn1CC(=O)NC1CCCCC1 | ? | 0% | 3% | -5 | -9% | 19%
O=C(CSc1nc2ccccc2nc1Cc1ccccc1)N1CCc2ccccc21 | -14% | . | 4% | . | . | .
O=C(c1ccc(Cl)cc1)c1cnc(Nc2ccccc2Cl)s1 | -1% | 0% | 2% | . | -4% | 8%
CCCNC(=O)Nc1ccc(NC(C)=O)cc1 | -10% | -1% | -19% | -6 | 11µM* | 24%
COc1ccc(C(CC(=O)Nc2ccc(C(C)=O)cc2)N2Cc3ccccc3C2=O)cc1 (stereo not drawn) | -9% | . | -1% | . | . | .
CC(NC(=O)c1ccco1)C(=O)O (stereo not drawn) | -5% | -5% | -21% | -2 | ? | 8%
SMILES | GCN5L2 inh | Rango-impB inh | VDR inh | PI5P4K alpha inh | PLK1 PBD block | Rango dissoc inh
Cc1ccc(/C=C2/C(=O)c3ccc(C(=O)O)cc3C2=O)o1 | -3% | ? | 1% | -62* | 24µM* | 11%
CC(=O)OC(C[N+]1(C)CCCCCC1)c1ccccc1 (stereo not drawn) | 2% | 0% | -13% | 4 | -3% | 7%
Cc1cc(=O)c2ccccc2n1Cc1ccccc1 | -5% | -2% | 10% | 9 | -11% | 23%
Cc1cc(C)c(S(=O)(=O)NCC(c2cccs2)S(=O)(=O)c2ccccc2)c(C)c1 (stereo not drawn) | -18% | . | -1% | . | . | .
CCCCN(CC)CCNC(=O)CN1C(=O)COc2ccc(S(=O)(=O)N3CCOCC3)cc21 | -3% | . | 7% | . | . | .
O=C(CSc1nc(N2CCCCC2)nc(N2CCCCC2)n1)c1ccccc1 | -8% | 5% | -3% | 4 | 30µM* | 17%
Cc1cc(C)cc(C(=O)NCC(=O)OCC(=O)N(C)c2ccccc2)c1 | 0% | -3% | -18% | -6 | 24µM* | 4%
CC1=Nc2ccccc2/C1=C\c1sc(Nc2ccc(C)cc2)nc1O | -2% | ? | -21% | -66* | 6% | ?
COc1ccc(C(=O)Oc2c(Sc3ccccc3)c(C)nn2-c2ccccc2)cc1OC | -1% | . | -29% | . | . | .
Oc1ccc(Cn2ccnc2)c2cccnc12 | ? | 0% | -13% | 0 | 4% | 9%
CCCS(=O)(=O)c1c(S(=O)(=O)CCC)c2cc(C(C)(C)C)ccn2c1C(=O)c1ccccc1 | -5% | . | 11% | . | . | .
CC(C)c1ccc(C(=O)Nc2ccc(-c3nc4ccccc4s3)c(Cl)c2)cc1 | 8% | . | 0% | . | . | .
Cc1ccc(C(=O)c2sc3c(c2N)c(=O)[nH]c(=O)n3CCc2ccccc2)cc1 | -2% | 2% | 1% | -1 | -2% | 1%
N#C/C(=C\c1coc2ccc(O)cc2c1=O)C(=O)Nc1nc2ccccc2s1 | ? | ? | ? | -101* | ? | ?
COc1ccc(OC)c(C=Cc2ccc([N+](=O)[O-])cc2)c1 | . | . | . | 6 | -12% | .
Cc1ccc(NC(=O)c2cc(=O)n(Cc3ccccc3)c(=O)[nH]2)cc1C | -5% | -1% | ? | 0 | 24µM* | -1%
Cc1c(C(=O)N2CCC(C)CC2)c(S(=O)(=O)N2CCN(c3ccc(Cl)cc3)CC2)c(C)n1C | -11% | . | -6% | . | . | .
CN1N=C(C(=O)N2CCc3c([nH]c4ccccc34)C2c2ccccc2Cl)CCC1=O (stereo not drawn) | 2% | 0% | -4% | -19 | 27µM* | 6%
COC(=O)c1c(NC(=O)CCc2ccc(C)o2)sc(C)c1C | -1% | ? | ? | -13 | -23% | 9%
COc1cccc(C(=O)Nc2cccc(NC(=O)c3ccc(Cl)cc3Cl)c2)c1 | -20% | . | -19% | . | . | .
COc1cc([N+](=O)[O-])cc(/C=N/NC(=O)Cn2nccc2C)c1O | -1% | 0% | ? | ? | 27µM* | 0%

Compound activity (PubChem BioAssay)
